# From PubChem
# SW480 rereplic = inducers of DNA re-replication in SW480 colon cancer cells. hit rate 1.8% among 340,000. SW480 DNA re-replication, Hoechst DNA content imaging, 48 h. Potency, µM (titrated, usually from 46.1 µM), hits mostly activators. AID 624297; note: nearly all actives have a fitted effect of over 55% in size
#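 Readout is total intensity of Hoechst-stained nuclei, excited at 405 nm and collected at 500-530 nm. Compound treatment lasted 48 hr at 37 C in 5% CO2 before staining.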
# ELG1 repair inh = ELG1-dependent DNA repair inhibition | Potency, µM (top dose mostly 46.1 µM), most hits filed as inhibitors | HEK293T ELG1-luciferase reporter, luminescence, 16 h; DNA damage induced by 5-fluorouridine | hit rate 2.3% among 330,000; note: nearly all actives have a fitted effect of over 55% in size
#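 5-Fluorouridine DNA damage + compound/DMSO, 2,000 cells/well, 16 h, 37 °C/5% CO2. ONE-Glo, 30 min RT, luminescence. Readout = decrease in reporter signal.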
# MCF10A rerep = induces DNA re-replication in MCF 10a normal breast cells | MCF 10A DNA re-replication, Hoechst nuclear intensity, 48 h | Potency, µM (doses to about 46.1 µM), most hits filed as activators | hit rate 2.9% among 350,000 | AID 624296; note: nearly all actives have a fitted effect of over 50% in size
# KB-V1 MDR tox = kills drug-selected multidrug resistant KB-V1 cells; hit rate 3.4% among 400,000; KB-V1 MDR cells viability, CellTiter-Glo, 72 h; Potency, µM (doses to about 46.1 µM), hits mostly cytotoxic; note: nearly all actives have a fitted effect of over 60% in size
#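 Cytotoxicity via CellTiter-Glo luminescence after 72 h compound exposure at 37 degrees C. Cells: drug-selected KB-V1 line, DMEM phenol-red free plus 10% FBS. Compounds tested at multiple concentrations; normalized data fitted to concentration-effect curves.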
# KB-3-1 tox = kills parental KB-3-1 adenocarcinoma cells; KB-3-1 viability, CellTiter-Glo ATP luminescence, 72 h; Potency, µM (top dose mostly 46.1 µM), actives largely listed as cytotoxic; hit rate 1.4% among 400,000; note: nearly all actives have a fitted effect of over 60% in size
#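 Cells are dispensed, compounds pinned in, plates held at 37 °C for 72 h, then CellTiter-Glo is added and luminescence read after 10 minutes. Cell line: parental KB-3-1 in phenol-red-free DMEM, 10% FBS.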
# Numbers stand for hits; - = inactive; ? = inconclusive; . = no result given; ! = repeats disagree; [ ] = remark or other dose. Only some compounds are listed: those with a hit (about 8.1% of all), similar ones and a draw of the others. Calls come from the whole dose curve; as a rule, active = well fitted curve in the direction sought with a large enough effect; inconclusive = small, poorly fitted or top-dose-only effect, or another doubt; inactive = no such curve, though single readings can be large; an effect the other way counts as inactive or inconclusive.
SMILES,SW480 rereplic,ELG1 repair inh,MCF10A rerep,KB-V1 MDR tox,KB-3-1 tox
CC(C)(C)c1cc(C(=O)NNc2ccc(OC(F)(F)F)cc2)n(Cc2ccccc2)n1,-,-,18µM,?,-
O=C(O)CCC(=O)OCCN(Cc1ccc(Oc2ccc([N+](=O)[O-])cc2)cc1)C(=O)C(Cl)Cl,-,.,-,23.1µM,-
COc1ccc(C(=O)N/N=c2\oc3ccccc3cc2C(=O)NCc2ccccc2)cc1,-,10µM,-,-,-
CN(C)CCCn1c(N)c(C#N)c2nc3ccccc3nc21,18µM,-,18µM,-,-
O=C(Nc1cccnc1)c1ccc(Cl)c(S(=O)(=O)N2CCCCCC2)c1,-,21µM,-,?,-
CC(O)(c1cccnc1)c1nc(-c2ccc3c(c2)OCO3)cs1 (stereo not given),.,.,.,?,-
O=C(Cn1c(=O)n(-c2ccc(F)cc2)c(=O)c2sccc21)c1ccccc1,-,?,-,21µM,-
CC(=O)Oc1ccc(Cn2c(C)c(C(=O)NCc3cccc(C(F)(F)F)c3)sc2=O)cc1,.,.,.,14.6µM,23.1µM
COc1ccc(-c2oc3c(OC)c(OC)c(OC)c(O)c3c(=O)c2OC)cc1OC,?,12µM,-,-,-
CN(c1ccccc1)c1nc(C#N)nc(N2CCOCC2)n1,.,.,.,?,-
O=C(Nc1ccc(C#Cc2ccccc2)cc1)C1CC1,-,?,-,15µM,-
Cc1cc2nc3c(=O)[nH]c(=O)nc-3n(C[C@H](O)[C@H](O)[C@H](O)COP(=O)(O)OP(=O)(O)OC[C@H]3O[C@@H](n4cnc5c(N)ncnc54)[C@H](O)[C@@H]3O)c2cc1C,-,.,-,.,.
Cc1ccc(C(=O)Nc2ccc(Cl)cc2C(F)(F)F)c(Cl)c1,-,?,-,-,-
COc1ccc(S(=O)(=O)Nc2cccc(-c3ccc(N4CCC(C)CC4)nn3)c2)c(OC)c1,.,.,.,-,-
CC12CCC(O)CC1=CCC1C2CCC2(C)C3=NN=CC3CC12 (stereo not given),?,.,18µM,?,?
CNc1oc(Cc2cccc3ccccc23)nc1C#N,-,-,?,-,-
Fc1cccc(F)c1-n1c(CN2CCCCC2)csc1=S,15µM,?,?,?,23µM
O=C1CSC(c2cn(-c3ccccc3)nc2-c2cc3ccccc3oc2=O)N1Cc1ccco1 (stereo not given),-,16µM,-,?,-
CCCCNC(=O)C1(C)CCCCN1Cc1ccc(OCc2ccccc2)cc1 (stereo not given),.,.,.,14.6µM,?
CCOc1cc(C(=O)N/N=C/C2CC=CCC2)cc(OCC)c1OCC (stereo not given),23.1µM,-,?,-,-
Cc1cccc(N(CC(=O)Nc2ccc(Br)cc2)S(C)(=O)=O)c1C,.,.,.,-,-
CCOc1ccc(Cc2c(Cl)nc(SC)nc2N(C)C)cc1,?,-,9.2µM,11.6µM,11.6µM
COc1cccc2c1C(CO)N1C(C#N)C3CC(C(=O)O)C(C1C2)N3C (stereo not given),0.92µM,0.33µM,-,0.21µM,0.026µM
Cn1c(=NC(=O)c2ccco2)sc2ccccc21,-,?,-,16µM,?
O=C(Cn1c(C(=O)N2CCc3ccccc3C2)cc2sccc21)c1ccccc1,-,?,-,?,-
SMILES,SW480 rereplic,ELG1 repair inh,MCF10A rerep,KB-V1 MDR tox,KB-3-1 tox
Cc1cccc(NC(=O)CN2CCC(C(=O)c3ccc4c(c3)OCCO4)CC2)c1,-,-,-,12µM,?
O=C(CSc1nnc(SCc2ccccc2)s1)N/N=C/c1c[nH]c2ccccc12,-,?,?,-,-
Cc1cc(N2CCN(C)CC2)nc2ccc(NC(=O)c3ccc4c(c3)OCO4)cc12,-,?,?,-,7.3µM
COc1ccc(CN2CCN(C(=O)c3ccc4nc(N5CCOCC5)sc4c3)CC2)c(OC)c1OC,-,20.6µM,-,?,-
O=C(CSc1nc2ccccc2c(=O)n1CC1CCCO1)Nc1ccccc1Cl (stereo not given),-,-,-,?,-
Cc1ccc(NC(=O)C2CCN(S(=O)(=O)c3cccs3)CC2)cc1,-[1.84 µM],-,-,-,-
CCN(C(=O)CSc1ncnc2sc(C)c(C)c12)C1CCS(=O)(=O)C1 (stereo not given),-,?,-,?,-
COc1ccccc1N1CCN(c2ncnc3c2oc2ccccc23)CC1,21µM,?,3.3µM,6.5µM,5.8µM
Cc1ccc2c(=O)c(C(=O)c3ccccc3)cn(CC(=O)Nc3ccccc3)c2n1,.,.,.,?,-
CCOc1ccc(CNC(=S)N/N=C/c2ccc(OC)c(OC)c2)cc1,-,?,-,16µM,-
CC(C)c1nc(CNC(=O)C2CCC(=O)N(CCc3cccc(F)c3)C2)cs1 (stereo not given),-,-,-,?,-
COc1ccc(C(=O)c2oc3ccc(OC)cc3c2N)cc1,-,?,26µM,-,-
COCCCNC(=O)/C(C#N)=C/c1cccc(NC(=O)c2ccccc2Cl)c1,1.6µM,-,-,?,-
CCN(CC(=O)NCc1ccc(F)cc1)Cc1cc(=O)n2ccsc2n1,-[1.84 µM],-,?,-,-
Fc1ccc(-c2cc3nc(-c4ccccc4)cc(N4CCN(CCN5CCOCC5)CC4)n3n2)cc1,-,?,-,?,-
O=C1CCSC2(C(=O)N(Cc3ccc(F)cc3)c3ccccc32)N1c1ccccc1 (stereo not given),.,.,.,-,-
O=C(Cc1ccccc1)NCC(=O)OCC(=O)c1cccc2ccccc12,.,.,.,-,-
COc1cccc(CNC[C@H]2O[C@@H](n3ccc(N)nc3=O)[C@H](O)[C@@H]2O)c1OCc1ccc(F)cc1Cl,.,.,.,-,-
CCn1c2ccccc2c2cc(NC(=O)CSc3nnc(-c4ccccc4)o3)ccc21,0.651µM,-,?,?,-
O=C(COc1cccc(C(F)(F)F)c1)N1CCN(c2ccccc2O)CC1,-,-,-,-,-
Cc1c(Cl)c([N+](=O)[O-])nn1CCCC(=O)Nc1cccc(Cl)c1Cl,-,-,-,16µM,-
CC(C)COC(=O)N(C)C[C@H]1OCc2cnnn2CCCC(=O)N([C@H](C)CO)C[C@H]1C,.,.,.,?,-
O=C(Nc1ccccc1N1CCCC1)c1ccc([N+](=O)[O-])o1,5.17µM,?,23.1µM,?,23.1µM
CCCC(=O)c1cc2c(cc1NC(=O)CC)OCCO2,-,-,-,-,-
Fc1ccc(C(c2ccc(F)cc2)N2CCN(C/C=C/c3ccccc3)CC2)cc1,?,-,23µM,?,?
Nc1nc(=S)c2snnc2[nH]1,.,.,.,-,-
CCOc1ccc(CNC(=O)c2c(C)nn(-c3ccc(F)cc3)c2-n2cccc2)cc1,.,.,.,13µM,?
CC1(c2ccccc2)NC(=O)N(CC(=O)Nc2ccc(N3CCOCC3)cc2N2CCOCC2)C1=O (stereo not given),-,?,-,?,-
COc1ccccc1NS(=O)(=O)c1cc(NC(=O)c2cc(F)c(F)c(F)c2F)ccc1N1CCOCC1,-,-,?,-,-
CCCCn1c(N)c(-c2nc3ccccc3s2)c2c([N+](=O)[O-])nn(CC)c(=O)c21,-,?,?,?,-
